The results in this text go back to PubChem BioAssay (NCATS).

Each structure is given as a SMILES string. “And” between values parts separate entries of the source, which are not always exact repeats. Equal entries are not always repeated. Records with an inconclusive call do not appear. The source made the active and inactive calls. Unless noted, calls come from the whole dose curve; as a rule, active = well fitted curve in the direction sought with a large enough effect; inconclusive = small, poorly fitted or top-dose-only effect, or another doubt; inactive = no such curve, though single readings can be large; an effect the other way counts as inactive or inconclusive.

Experiment [1] can be described thus: Cell Viability - Jurkat (AID 426;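 active = dose-dependent loss of cell ATP signal giving a full or clear fitted curve, ranked by lower potency value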;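 note: potency is the fitted concentration of half-maximal effect; cells exposed to compound for 40 hours at 37 °C before ATP read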). The conditions noted are these: qHTS. In short, it runs like this:
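Seed 5000 Jurkat E6-1 cells/well; add compound; incubate 40 hr at 37 °C; add CellTiter-Glo; wait 20 min at room temperature; read luminescence. Fit concentration-response with Hill equation for AC50.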
(In general: Quantitative high-throughput screening tests each substance at several concentrations.)

The nature of experiment [2]: Cell Viability - Hek293 (AID 427;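 active = compounds whose dose-response curve shows a full or clear partial loss of cell viability, called from curve shape rather than a numeric limit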;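 note: potency is the fitted concentration of half-maximal effect; cells exposed to compound for 40 hours at 37 °C before reading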). The conditions noted are these: qHTS. The essentials:
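qHTS, human embryonic kidney (adenovirus-transformed) cells; 40 hr cpd, 37 °C; CellTiter-Glo ATP luminescence. Norm: DMSO = 0, 100 uM tamoxifen = 100% inhibition. Hill-fit AC50.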

Experiment [3] is described as follows: Cell Viability - N2a (AID 540).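 Note: cells exposed to compound for 40 h at 37 °C; plate controls were DMSO alone for no effect and tamoxifen control for full effect; nearly all actives have a fitted effect of over 45% in size.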 The conditions noted are these: N2a mouse neuroblastoma cell viability; at 92.2 µM (top of the series). The essentials: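 First, 1500 N2a cells per well incubate 5 hr at 37 °C; next, compounds are added and incubated 40 hr at 37 °C; finally CellTiter-Glo is added and luminescence read after 20 min, with AC50 derived by Hill modeling.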

The nature of experiment [4]: Cell Viability - H-4-II-E (AID 543).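 Note: cells exposed to compound for 40 hours; % is set by controls: 0 for no effect and ±100 for the full control effect; nearly all actives have a fitted effect of over 35% in size.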 The note with it: H-4-II-E rat hepatoma viability; series mostly up to 92.2 µM. The essentials: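 Here, cytotoxicity is measured in the rat hepatoma line H-4-II-E as loss of intracellular ATP after 40 hr compound treatment, detected by luciferase luminescence.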
The nature of experiment [5]: Cellular Toxicity (caspase-3) HepG2 (AID 654).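 Note: cells exposed to compound for 16 hours before reading.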 The note with it: HepG2 caspase-3 activation, luminescence, 0% = DMSO only, 100% = tamoxifen; series mostly up to 92.2 µM. The essentials:
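qHTS, HepG2, 1500 cells/well, complete medium; cpd 16 h 37 °C; Caspase-Glo 3/7, 20 min RT; lum. Norm: DMSO vs 100 uM tamoxifen; AC50 Hill fit.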

Experiment [6] is described as follows: Cellular Toxicity (caspase-3) NIH 3T3 (AID 666).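 Note: caspase signal read after 16 h compound exposure; 0% = DMSO basal and 100% = 100 µM tamoxifen stimulation.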 The note with it: NIH 3T3 caspase-3 activation, apoptosis/toxicity, 0% DMSO, 100% is 100 µM tamoxifen; series mostly up to 92.2 µM. In short, it runs like this: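 Concentration-response qHTS in NIH 3T3 mouse fibroblasts scores caspase-3/7 activation as rising luminescence after 16 hr compound exposure. Signals are scaled between DMSO-only and 100 uM tamoxifen.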

The nature of experiment [7]: MultiTox-Fluor Cytotoxicity Assay - LYMP1-002 - Live Cells (AID 955).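 Note: cells exposed to compound for 16 hours; % is set by controls: 0 for no effect and ±100 for the full control effect.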 The conditions noted are these: LYMP1-002 lymphoblastoid live-cell protease fluorescence viability; series mostly up to 46.1 µM. In short, it runs like this:
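Cytotoxicity in the human lymphoblastoid line LYMP1-002 is measured as loss of live-cell protease activity after 16 h treatment in complete culture medium. AC50 is derived from Hill-equation fits of qHTS concentration-response data.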

Experiment [8] can be described thus: MultiTox-Fluor Cytotoxicity Assay - LYMP1-003 - Live Cells (AID 962).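 Note: cells exposed to compound for 16 hours at 37 °C; 0% = DMSO only and full loss = 92 µM tetraoctylammonium bromide; cytotoxic hits lower the live-cell protease signal.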 The note with it: LYMP1-003 lymphoblastoid cells, MultiTox-Fluor live-cell protease fluorescence; series mostly up to 92.2 µM. The essentials:
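Cells plated at 2500 per well and incubated 5 hr; compounds added and incubated 16 hr at 37 C; MultiTox-Fluor reagent added for 60 min at room temperature; fluorescence of liberated AFC measured at 405/510 nm.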

Experiment [9] in a line: Cell Viability - LYMP1-003 - Assay at 40 hr (AID 964). Note: % is set by controls: 0 for no effect and ±100 for the full control effect; nearly all actives have a fitted effect of over 60% in size. The note with it: LYMP1-003 lymphoblastoid viability; series mostly up to 92.2 µM. In short, it runs like this:
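This qHTS cytotoxicity screen treats human lymphoblastoid cells (LYMP1-003) with compounds for 40 hr and quantifies cellular ATP via luciferase luminescence.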

Experiment [10] in a line: Cell Viability - LYMP2-003 (AID 965).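 Note: cells exposed to compounds for 24 h before reading; 0% = DMSO only and full effect = 92 µM tetraoctylammonium bromide; nearly all actives have a fitted effect of over 50% in size.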 The conditions noted are these: LYMP2-003 lymphoblastoid cell viability; series mostly up to 92.2 µM. The essentials: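 CellTiter-Glo luminescence (cellular ATP) after 24 h compound exposure at 37 C in complete medium; 2500 cells/well, 5 h settling beforehand. Concentration-response fitted to standard Hill equation for AC50. Tetraoctylammonium bromide served as positive control.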

Experiment [11] is described as follows: Cell Viability - LYMP2-006 (AID 978).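 Note: cells exposed to compound for 24 hours; % is set by controls: 0 for no effect and ±100 for the full control effect; nearly all actives have a fitted effect of over 60% in size.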 The note with it: LYMP2-006 lymphoblastoid cell viability, qHTS; series mostly up to 92.2 µM. The essentials: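 qHTS, 1536-well; 2500 cells/well, 5 hr 37 C; cpd 24 hr 37 C; CellTiter-Glo 30 min RT; luminescence. Tetraoctylammonium bromide pos. ctrl. AC50 via Hill eqn.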
Experiment [12] in a line: Cell Viability - LYMP2-008 (AID 980). Note: % is set by controls: 0 for no effect and ±100 for the full control effect; nearly all actives have a fitted effect of over 60% in size. The note with it: LYMP2-008 lymphoblastoid cell viability, qHTS; series mostly up to 92.2 µM. The essentials:
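Acute cytotoxicity is scored as concentration-dependent loss of cellular ATP in a human lymphoblastoid line after 24 hr treatment at 37 C. ATP is quantified by luciferase luminescence.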

Experiment [13] is described as follows: Cell Viability - LYMP2-026 (AID 989). Note: % is set by controls: 0 for no effect and ±100 for the full control effect; nearly all actives have a fitted effect of over 50% in size. The conditions noted are these: LYMP2-026 lymphoblastoid cell viability, qHTS; series mostly up to 92.2 µM. The essentials:
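Concentration-dependent loss of intracellular ATP in human lymphoblastoid cells after 24 hr at 37 C, quantified by luciferase luminescence. AC50 derived from standard Hill equation.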

A short description of experiment [14]: Cell Viability - LYMP1-002 - Assay at 24 hr (AID 993). Note: % is set by controls: 0 for no effect and ±100 for the full control effect. The note with it: LYMP1-002 lymphoblastoid cells viability; series mostly up to 92.2 µM. In short, it runs like this: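 qHTS, LYMP1-002 lymphoblastoid, 24 h cpd, 37 C, CellTiter-Glo ATP luminescence; AC50 via Hill eq.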
A short description of experiment [15]: Cell Viability - LYMP1-002 - Assay at 40 hr (AID 994).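 Note: 0% = DMSO only and full inhibition = 92 µM tetraoctylammonium bromide; nearly all actives have a fitted effect of over 60% in size.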 The conditions noted are these: LYMP1-002 lymphoblastoid cell viability; series mostly up to 92.2 µM. In short, it runs like this:
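Viability in the human lymphoblastoid line was measured as intracellular ATP via CellTiter-Glo after 40 hr compound exposure. Tetraoctylammonium bromide served as positive control.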

The nature of experiment [16]: qHTS assay for small molecule agonists of retinoid X receptor alpha signaling (AID 588544). The note with it: HEK293T RXRa-UAS-bla, beta-lactamase reporter, 18 h; 530 nm emission.
Experiment [17] in a line: qHTS assay for small molecule disruptors of the mitochondrial membrane potential - 5 hr assay (AID 651755; calls by dose curve; note: % is set by controls: 0 for no effect and ±100 for the full control effect; nearly all actives have a fitted effect of over 40% in size). The conditions noted are these: JC-1-type ratio dye; series mostly up to 92.2 µM. In short, it runs like this: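 HepG2 cells, attached overnight at 37C, were exposed to compound or DMSO for 5 hr at 37C, 5% CO2. Mito-MPS dye was then added for 30 min, and fluorescence read at 490/535 nm (monomers) and 540/590 nm (aggregates).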

In experiment [18] the target is Tumor necrosis factor (Homo sapiens) (UniProt P01375). The experiment is described as follows: qHTS assay to identify small molecules that stimulate Tumor Necrosis Factor-alpha (TNF-alpha) secretion (AID 651757; active = well fitted curve in the direction sought with a large enough effect in the signal ratio; the % refers to the signal ratio; note: 0% is about no effect). The note with it: Human cells, HTRF 665/615 ratio; series mostly up to 92.2 µM. In short, it runs like this:
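Secreted TNF-alpha from compound-treated THP-1 cells (17 hrs, 37 C) was quantified with a homogeneous time-resolved fluorescence antibody assay.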

The target of experiment [19] is Peroxisome proliferator-activated receptor alpha (Homo sapiens) (UniProt Q07869). In words: qHTS assay for small molecule agonists of the peroxisome proliferator-activated receptor alpha (PPARalpha) signaling pathway (AID 651778). Note: % of control where 0% means no effect. The note with it: PathHunter PPARalpha complementation, chemiluminescence, 6 h; stronger effect = higher value. In short, it runs like this:
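Cells plated at 2,000/well and held overnight at 37 C, 5% CO2, then compound added by pin tool for 6 hr; after PathHunter detection reagent and 60 min at room temperature, chemiluminescence from enzyme complementation was read.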

The nature of experiment [20]: qHTS assay for small molecule agonists of the antioxidant response element (ARE) signaling pathway measured by Nrf2-dependant transcriptional activity (AID 720636; active = well fitted curve in the direction sought with a large enough effect in the repeat runs; an effect the other way counts as inactive or inconclusive; note: % of control where 0% means no effect). The note with it: ARE-luc HepG2, Nrf2 luciferase reporter, 16 h; series mostly up to 92.4 µM. The essentials: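 ONE-Glo luminescence, read 30 min after reagent addition at room temperature, reflected ARE reporter activity in HepG2 cells that had been incubated with compound for 16 hr at 37 C in 1% dialyzed FBS.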

Chain of Tumor necrosis factor (Homo sapiens) (P01375 whole entry, looked up): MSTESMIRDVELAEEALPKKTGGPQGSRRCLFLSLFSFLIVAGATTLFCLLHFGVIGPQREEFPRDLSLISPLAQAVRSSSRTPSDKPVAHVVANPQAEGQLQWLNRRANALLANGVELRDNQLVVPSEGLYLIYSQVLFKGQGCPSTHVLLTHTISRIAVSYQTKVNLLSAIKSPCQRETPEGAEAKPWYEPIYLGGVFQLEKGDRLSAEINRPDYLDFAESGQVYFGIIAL
Chain of Peroxisome proliferator-activated receptor alpha (Homo sapiens) (Q07869 whole entry, looked up): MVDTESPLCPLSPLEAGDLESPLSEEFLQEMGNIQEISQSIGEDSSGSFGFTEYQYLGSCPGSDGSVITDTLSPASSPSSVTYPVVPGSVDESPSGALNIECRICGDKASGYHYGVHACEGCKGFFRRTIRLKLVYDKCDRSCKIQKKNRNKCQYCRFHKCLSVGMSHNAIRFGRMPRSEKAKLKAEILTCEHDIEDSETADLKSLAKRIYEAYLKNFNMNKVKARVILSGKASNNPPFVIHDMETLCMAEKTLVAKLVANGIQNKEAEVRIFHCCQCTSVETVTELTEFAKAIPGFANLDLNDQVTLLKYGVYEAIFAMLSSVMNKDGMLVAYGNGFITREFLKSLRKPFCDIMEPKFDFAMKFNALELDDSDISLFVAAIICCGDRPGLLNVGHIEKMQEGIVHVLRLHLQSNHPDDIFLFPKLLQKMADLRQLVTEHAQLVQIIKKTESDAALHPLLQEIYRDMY

`O=NN(CCO)CCO`: the Potency in experiment [1] and in experiment [2] was > 92 µM (inactive) in each case. For the same compound, in [3], the activity change, negative = cytotoxicity is -10.5% (inactive). Also, the Potency result in [4], in experiment [8], in [9], in experiment [10], in experiment [11] and in experiment [12] was “inactive” throughout. Moreover, the Potency result in [13], in experiment [14], in experiment [15] and in experiment [17] was “inactive” in each case. For the same compound, the call in experiment [5], in [6], in experiment [7], in experiment [18] and in experiment [20] was inactive. In addition, the max response in experiment [16] was -8.04%; in experiment [19] it was -4.3% (inactive).
As for `C[C@]12CC[C@H]3[C@@H](CCC4=CC(=O)CC[C@@]43C)[C@@H]1CC[C@@H]2O`, the Potency in experiment [1] and in experiment [2] was > 92 µM (inactive) in each case. In addition, in experiment [3], the activity change, negative = cytotoxicity was -5.73% (inactive). Besides, the compound was classed as inactive in [5], in experiment [6], in experiment [7], in experiment [18] and in experiment [20]. Further, the Potency result in experiment [8], in [9], in experiment [10], in [11], in experiment [12] and in experiment [13] was “inactive” each time. In addition, the Potency entry in experiment [14], in experiment [15] and in experiment [17] was “inactive” throughout. Moreover, the max response in experiment [16] was 3.81%; in experiment [19] it was -2.99% (inactive).
Regarding `Clc1ccc2ccccc2c1`, the Potency in [1] and in [2] was > 92 µM (inactive) each time. Further, the activity change, negative = cytotoxicity in [3] was 3.7% (inactive). Further, the Potency result in experiment [4], in experiment [8], in experiment [9], in experiment [10], in [11] and in [12] was “inactive” in each case. Also, the Potency entry in experiment [13], in [14], in experiment [15] and in experiment [17] was “inactive” throughout. For the same compound, the result in experiment [5], in [6], in experiment [7], in experiment [18] and in [20] was inactive. Further, the figures for the max response in experiment [16] and in experiment [19] were -15.7% and 0.9% (inactive), respectively.
Take `Nc1ccc(Br)cc1`: the Potency in experiment [1] and in experiment [2] was > 92 µM (inactive) throughout. In addition, the activity change, negative = cytotoxicity in experiment [3] is -2.5% (inactive). The Potency entry in experiment [4], in experiment [8], in experiment [9], in [10], in experiment [11] and in experiment [12] was “inactive” throughout. The Potency entry in experiment [13], in experiment [14], in [15] and in experiment [17] was “inactive” in each case. Also, the outcome in [5], in experiment [6], in [7], in experiment [18] and in [20] was inactive. Besides, the values for the max response in experiment [16] and in experiment [19] were 1.14% and -1.52% (inactive), respectively.
For the compound `CC(=O)[O-].CC(=O)[O-].O.O.O.[Pb+2]`, the Potency in experiment [1] and in experiment [2] was > 92 µM (inactive) each time. Also, the activity change, negative = cytotoxicity in experiment [3] is 13.3% (inactive) and 9.03% (inactive). The Potency entry in experiment [4], in experiment [8], in [9], in experiment [10], in experiment [11] and in experiment [12] was “inactive” throughout. In addition, the Potency entry in experiment [13], in experiment [14], in [15] and in experiment [17] was “inactive” in each case. Further, the outcome in experiment [5], in experiment [6], in [7], in experiment [18] and in [20] was inactive. Moreover, the max response in experiment [16] was -8.91% and -19.7%; in experiment [19], -4.64% (inactive) and -4.52% (inactive).
As to `C=CCOC(=O)c1ccccc1N`, the Potency in experiment [1] and in experiment [2] was > 92 µM (inactive) throughout. Besides, the activity change, negative = cytotoxicity in experiment [3] was 1.61% (inactive). For the same compound, the Potency result in experiment [4], in experiment [8], in experiment [9], in [10], in experiment [11] and in experiment [12] was “inactive” throughout. Moreover, the Potency entry in experiment [13], in experiment [14], in [15] and in [17] was “inactive” in each case. Moreover, the compound was called inactive in experiment [5], in experiment [6], in [7], in [18] and in experiment [20]. Besides, the max response is 1.54% in experiment [16] and 1.13% (inactive) in [19].
